# Rab9 prom act: activates the Rab9 promoter. Huh7 Rab9 promoter-luciferase reporter, luminescence, 24 h. Potency, µM (titrated, usually from 9.22 µM), without a hit: top-dose activation, negative = inhibition, hits mostly activators. 2.8% of 320,000 active. AID 485297; note: % of control where 0% means no effect; nearly all actives have a fitted effect of over 60% in size
#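 Luminescence from Amplite-detected luciferase (10 minutes, ambient) reports Rab9 promoter activation. Before that, stable Rab9-luciferase Huh7 cells (1500/well, reduced-serum OP-MEM I plus 10% FBS) were exposed to compound for 24 hours at 37C.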
# NPC1 promoter act: activators of NPC1 promoter; Huh7 NPC1 promoter luciferase reporter, 24 h; Potency, µM (series often up to 9.22 µM), for inactives: top-dose activation, hits mostly activators; 2.4% of 320,000 active; note: % of control where 0% means no effect; nearly all actives have a fitted effect of over 60% in size
#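 Stable NPC1-promoter luciferase Huh7 line; cpd (DMSO) 24 h, 37 °C, 5% CO2; Amplite luciferase reagent 10 min RT; luminescence readout. qHTS format.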
# Luc counter: blocks Kinase-Glo luciferase, a counter-screen artifact | Potency, µM (doses to about 38.3 µM), for inactives: at the highest dose activity change, negative = inhibition, actives largely listed as inhibitors | AID 1379 | 0.28% of 200,000 active | Q27757 | Kinase-Glo luciferase, ATP luminescence, 8 min; note: % is set by controls: 0 for no effect and ±100 for the full control effect; nearly all actives have a fitted effect of over 60% in size
#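 Recombinant Kinase-Glo luciferase, 10 uM ATP (linear range), luciferin; imidazole pH 7.2 / KCl / MgCl2 / Tween / BSA buffer; 8 min RT; luminescence.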
# SMN2 splice enh: enhancers of SMN2 splice variant expression; AID 1458; 2.8% of 210,000 active; HEK293 SMN2-luciferase splicing reporter, luminescence, 30-36 h; Potency, µM (top dose mostly 46.1 µM), without a hit: top-dose activity change, positive = activation, most hits filed as activators; note: % of control where 0% means no effect; nearly all actives have a fitted effect of over 55% in size
#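 HEK293 cells carry an SMN2 […]–luciferase reporter in which exon 7 inclusion puts luciferase in frame. Cells were plated 10-12 h before compound addition, then incubated 30-36 h at 37C. ONE-Glo luminescence was read; sodium butyrate at 4.5 mM final served as control.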
# FLuc modulator: firefly luciferase modulation, counter-screen for miR-21 project | 6.9% of 360,000 active | Potency, µM (top dose mostly 57.5 µM), for the others: top-dose activity change, negative = inhibition, actives largely listed as inhibitors | P08659 | AID 588342 | purified FLuc, Km substrates, luminescence inhibition;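 note: plate controls were vehicle for no effect and reference inhibitor for full effect; nearly all actives have a fitted effect of over 55% in size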
# Target sequence (P08659 whole entry, looked up): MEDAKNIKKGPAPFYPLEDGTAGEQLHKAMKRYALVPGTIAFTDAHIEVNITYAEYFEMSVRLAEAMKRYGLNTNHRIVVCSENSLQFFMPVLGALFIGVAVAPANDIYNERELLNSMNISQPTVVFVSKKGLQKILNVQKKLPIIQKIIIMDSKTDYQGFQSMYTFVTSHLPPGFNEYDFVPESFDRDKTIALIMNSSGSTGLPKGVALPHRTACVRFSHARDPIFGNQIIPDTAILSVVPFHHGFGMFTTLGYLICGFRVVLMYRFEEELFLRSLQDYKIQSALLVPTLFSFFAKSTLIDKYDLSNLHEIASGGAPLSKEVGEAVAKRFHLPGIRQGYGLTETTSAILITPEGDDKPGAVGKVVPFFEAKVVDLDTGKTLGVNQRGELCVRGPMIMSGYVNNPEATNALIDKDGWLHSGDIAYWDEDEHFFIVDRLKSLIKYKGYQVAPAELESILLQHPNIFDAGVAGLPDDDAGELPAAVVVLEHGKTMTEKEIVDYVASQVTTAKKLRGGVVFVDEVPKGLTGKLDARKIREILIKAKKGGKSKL
#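 Purified P. pyralis luciferase, 10 nM final, with Km-level 10 uM D-luciferin and 10 uM ATP in 50 mM Tris acetate pH 7.5, 10 mM Mg acetate, 0.01% Tween-20, 0.05% BSA; 6-point qHTS titration about 60 µM downward; luminescence read.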
# Active calls of the source: *; ? = inconclusive; / = no result shown; [ ] = dose if it differs, or a comment. Only some compounds are listed: those with a hit (about 7.3% of all), similar ones and a draw of the others. Calls come from the whole dose curve; as a rule, active = well fitted curve in the direction sought with a large enough effect; inconclusive = small, poorly fitted or top-dose-only effect, or another doubt; inactive = no such curve, though single readings can be large; an effect the other way counts as inactive or inconclusive. Potency is the fitted concentration of half-maximal effect.
SMILES,Rab9 prom act,NPC1 promoter act,Luc counter,SMN2 splice enh,FLuc modulator
CCOC(=O)c1cnc2c(-c3cccc(Br)c3)cnn2c1C,3.5µM*,3.2µM*,/,/,2.4µM*
COc1ccc(Nc2oc(-c3ccc(COc4cccc(C)c4)o3)nc2C#N)cc1,/,/,/,/,0%
CC(C)N(N=Nc1ccc([N+](=O)[O-])cc1)C(C)C,-7%,-5%,-4%,-1%[1.84 µM],-1%
C=CCn1c(C)cc(C2=NNC(=NC(C)(C)C)SC2)c1C,?,?,?,-90%,0.34µM*
CN(C)c1ccc(/C=N/O)cc1,10%,4%,-6%,27%,-19%
CCn1c(C)csc1=NC(=O)c1ccccc1O,2.8µM*,2.8µM*,-14%,-9%,13µM*
CCC(C(=O)Nc1ccc2c(c1)OCCO2)n1nnc2ccccc2c1=O (stereo not drawn),?,3.2µM*,/,/,13µM*
O=C(/C=C/c1ccc(Br)o1)Nc1nccs1,2.8µM*,3.2µM*,-1%,13µM*,?
CN(C(=O)COC(=O)c1ccc(Cl)c(S(=O)(=O)N2CCCCC2)c1)C1(C#N)CCCCC1,-8%,-2%,/,/,-15%
Cc1ccc(Cn2ccnc2SCC(=O)Nc2nnc(C)s2)cc1,/,/,/,/,-14%
CN(C)c1ccnc2sc(C(=O)c3ccc(Br)cc3)c(N)c12,?,?,-1%,22µM*,?
CC(=O)c1ccc(NC(=O)c2cc3c(=O)oc4ccc(C)cc4c3s2)cc1,/,/,/,-8%,-5%
Nc1c2c(nc3ccc(Br)cc13)N(c1ccccc1)CC2,22%,13%,-3%,16%,?
Cc1ccc2oc3nc(C)c(C(=O)O)cc3c(=O)c2c1,2.2µM*,2.8µM*,4.5µM*,5.6µM*,13µM*
Cc1nnc(SC(C)C(=O)Nc2ncc(Cl)cc2Cl)n1Cc1ccccc1 (stereo not drawn),0%,3%,0%,-6%,-1%
Cc1nc(N)sc1-c1csc(Nc2cccc(O)c2)n1,4%,3.5µM*,/,/,11µM*
COc1ccc(Cc2nc(-c3ccccc3)no2)cc1,?,?,-1%,?,15µM*
Cn1c(O)c(N=NC(=O)CNC(=O)c2ccccc2)c2ccccc21,0%,-4%,/,/,-2%
O=C(NNC1=Nc2cccc3cccc1c23)c1ccccc1Br,0%,0%,-2%,-23%[1.84 µM],-1%
O=C(Sc1cccc2cccnc12)c1ccccc1Br,-23%,-33%,/,/,24µM*
Cc1ccc(-c2nc3cc(NC(=O)C(C)C)ccc3o2)cc1,0.1µM*,0.35µM*,-14%,0.56µM*,1.1µM*
CC(C)(C)n1ncc2c(=O)n(CC(=O)NCCc3ccccc3)cnc21,1%,4%,-5%,-5%,-5%
CCOC(=O)n1ccc(C(=O)Nc2ccccc2F)n1,23%,24%,-2%,8%,-2%
O=C(NCCc1ccc(Cl)cc1)c1ccc(CSCc2ccc(Cl)cc2)o1,/,/,/,/,-3%
Cc1nc(C(C)NC(=O)CCc2nnc(CCCc3ccccc3)o2)c(C)s1 (stereo not drawn),2.8µM*,?,-4%,16µM*,15µM*
SMILES,Rab9 prom act,NPC1 promoter act,Luc counter,SMN2 splice enh,FLuc modulator
Cc1cc2ccccc2n1CCNC(=O)c1ccccc1,?,?,-8%,-54%,21µM*
CCN1CCN(c2ccc(NC(=O)c3cccc(OCc4ccccc4)c3)cc2)CC1,4%,-8%,15%,-20%,?
Cc1cccc2c1[nH]c1nc(N/N=C\c3ccco3)nnc12,14%,11%,0%,-1%,-12%
CC(=Nc1cccc(O)c1)c1sc2ccccc2c1O,?,29%,-10%,18µM*,1.7µM*
CC(=O)c1sc(NC(=O)c2cccs2)nc1C,?,29%,/,/,9.5µM*
CC1CCN(c2ccc(-c3cccc(NC(=O)C(F)(F)F)c3)nn2)CC1,0.32µM*,?,/,/,0.24µM*
COCC(C)Nc1ncnc2c1cnn2-c1ccc(Cl)cc1 (stereo not drawn),0.5µM*,0.71µM*,/,/,2.4µM*
CCCc1nnc(SCC(=O)Nc2ccc(Cl)cc2Cl)o1,1%,5%,/,/,-2%
CCN(CC)S(=O)(=O)c1ccc2nc(NC(=O)c3cccs3)sc2c1,?,23%,2%,?,15µM*
O=C(CSCc1ccc(F)cc1)Nc1nc2c(s1)CCCC2,7%,-5%,11%,-6%,-12%
COc1ccccc1C(=O)N/N=C/C(C)=C/c1ccccc1,15%,?,/,/,9.5µM*
O=C(Nc1cccc(-c2cn3ccccc3n2)c1)c1ccccc1,?,24%,0%,?,4.8µM*
O=C(Nc1ccc2nc(C3CC3)n(Cc3ccccc3)c(=O)c2c1)C1CC1,2.5µM*,2.8µM*,/,/,-9%
Cc1cc(CNC(=O)[C@H](C)[C@H]2C[C@]2(C)[C@H](NC(=O)OCc2ccccc2)c2ccccc2)nn1C,/,/,-4%,-12%,/
Cc1[nH]c2ccccc2c1/C=N/Nc1ccccn1,14%,-7%,-2%,2%,24µM*
CCOc1ccc(C(=O)Cc2cc(OC)c(OC)cc2[N+](=O)[O-])cc1,?,?,1%,-4%,-11%
COc1cc(C=O)ccc1OCc1ccc(Cl)nc1,10%,-1%,1%,/,4.8µM*
CCN(CC)c1ccc(O)c(C=Nc2ccc(C)c(C)c2)c1,?,26%,1%,5%,3.4µM*
COc1cccc(C(=O)Nc2cccc(NC(=O)c3ccccc3Cl)c2)c1,10%,-1%,/,/,15µM*
O=C(CCCCl)Nc1nc(-c2ccc3c(c2)OCCO3)cs1,3.2µM*,3.5µM*,/,/,11µM*
Cc1[nH]nc(Nc2ccc(Br)cc2)c1[N+](=O)[O-],3.2µM*,2.8µM*,/,/,9.5µM*
CCCCNC(=O)Nc1ccccc1C(=O)NCCC,0%,-4%,-1%,4%,-15%
CCC(=O)N1CCc2cc(S(=O)(=O)Nc3cc(C)ccc3OC)ccc21,/,/,/,-8%,2%
O=C(CSc1nc2c([nH]c3ccccc32)c(=O)n1-c1ccccc1)N1CCCCC1,/,/,/,/,-2%
O=C(c1cnc2c(c1)COc1ccccc1-2)c1ccccc1O,/,/,/,-2%,?
SMILES,Rab9 prom act,NPC1 promoter act,Luc counter,SMN2 splice enh,FLuc modulator
COc1ccccc1/C=N/NC(=O)c1cccc(NC(=O)c2ccccc2Cl)c1,-5%,1%,0%,0%,?
C/C(=N\NC(=O)c1c[nH]c2ccccc12)c1ccc(C)o1,24%,10%,-6%,3%,?
Cc1ccc(NC(=O)CN2C(=O)COc3ccc(S(=O)(=O)Nc4ccccc4)cc32)c(C)c1,/,/,/,/,-1%
CN(C)C(CNC(=O)c1ccc(NC(=O)c2cccs2)cc1)c1ccccc1 (stereo not drawn),-5%,-3%,/,/,0%
COc1cc(NC(=O)C(C)C)ccc1NC(=O)c1ccco1,1.1µM*,4µM*,-1%,11µM*,19µM*
Cc1ccc(N2C(=O)c3oc4cc(C)c(C)cc4c(=O)c3C2c2cccc(O)c2)nc1 (stereo not drawn),/,/,/,5%,4%
O=C(Nc1cccc(NC(=O)c2ccc(Cl)cc2Cl)c1)c1cccnc1,-5%,-5%,/,/,13µM*
Cc1csc2nc(COC(=O)CNC(=O)c3ccc(F)cc3)cc(=O)n12,/,/,/,/,-8%

# Assay outcomes (PubChem)
